This note sets out measurements from PubChem BioAssay AID777 (Sanford-Burnham Center for Chemical Genomics, 2007).

Among all 96,000 compounds or so, about 19,000 (20%) were called active.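 The calls were made as follows: active = blocking of liver enzyme CYP2C9 beyond about 50% at 5 µM (limit read from the data); inactive = the rest.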 Not all results are given here.

In the assay the target is Cytochrome P450 2C9 (Homo sapiens) (UniProt P11712). Put plainly: blockers of cytochrome P450 2C9 activity – biochemical, luminescence, ADME assay, primary screen (AID 777). The settings on record: CYP2C9 Supersomes, luciferin-H conversion, at 5 µM, stronger effect = higher value.
Cytochrome P450 2C9 (Homo sapiens), sequence (P11712 whole entry, looked up): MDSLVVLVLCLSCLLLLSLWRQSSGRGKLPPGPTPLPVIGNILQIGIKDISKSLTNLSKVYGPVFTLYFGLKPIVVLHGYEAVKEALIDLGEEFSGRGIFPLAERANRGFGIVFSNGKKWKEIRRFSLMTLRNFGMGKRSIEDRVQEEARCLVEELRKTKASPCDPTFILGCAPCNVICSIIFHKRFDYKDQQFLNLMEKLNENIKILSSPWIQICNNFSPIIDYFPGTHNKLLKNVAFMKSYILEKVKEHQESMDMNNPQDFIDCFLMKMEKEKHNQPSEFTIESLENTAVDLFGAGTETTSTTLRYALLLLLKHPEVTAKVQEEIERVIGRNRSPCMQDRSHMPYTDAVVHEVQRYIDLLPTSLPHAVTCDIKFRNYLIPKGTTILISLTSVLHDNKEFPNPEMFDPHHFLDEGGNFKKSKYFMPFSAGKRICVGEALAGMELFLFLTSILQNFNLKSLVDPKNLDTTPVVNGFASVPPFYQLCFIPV
As for `COCCn1nnnc1CN1CCC(NC(=O)Nc2cccc(OC)c2)CC1`, the inhibition (in general, the drop in the measured response relative to a control, in per cent) is -12.7% (inactive).
As for `COc1ccc(OC(C)C(=O)Nc2cccnc2)cc1` (stereo unspecified), the inhibition is 3.3% (inactive).
As to `Nc1c(-c2cccc(Cl)c2)cnn1-c1cccc([N+](=O)[O-])c1`, the inhibition is 4.4% (inactive).
In the case of `COC(=O)c1ccc(OCC(=O)NC(C)(C)C)cc1`, the inhibition was 14.1% (inactive).
Regarding `CCOc1ccc(C2C(C(=O)O)c3ccccc3C(=O)N2CCN2CCOCC2)cc1` (stereo unspecified), the inhibition was -15.8% (inactive).
As to `Cc1ccc(N)cc1-n1c(C)ccc1C`, the inhibition is -1.6% (inactive).
Then `CC(=O)c1c(N2CCOCC2)nc(=S)n(Cc2ccccc2)c1C`, with 12.5% (inactive).
Consider `Cc1ccc(S(=O)(=O)NCC(=O)N2CCN(c3ccccn3)CC2)cc1`, for which the inhibition was 5.3% (inactive).
For the molecule `COc1ccc(N(CC(=O)N/N=C/c2cccs2)S(=O)(=O)c2ccc(OC)c(OC)c2)cc1`, the inhibition is 44.2% (inactive).
The result for `O=C(NCc1cccnc1)c1ccc(CS(=O)(=O)c2ccc(Br)cc2)o1` reads 95.6% (active); that for `Cc1cccc(NC(=O)c2cc(N3C(=O)CCC3=O)ccc2Cl)n1`, 20.2% (inactive); that for `Cc1ccc(Cc2cnc(NC(=O)/C(C#N)=C/c3ccc(-c4cccc([N+](=O)[O-])c4)o3)s2)cc1`, 25.6% (inactive).
The result for `COc1ccc(C(=O)c2c(C)oc3cc([N+](=O)[O-])c(O)c([N+](=O)[O-])c23)cc1` reads 79.8% (active); that for `O=C1CC(c2cccc(Br)c2)C2=C(CCCC2=O)N1` (stereo unspecified), 10.3% (inactive).
On to `CC1=NN(C(C)C)C(=O)C1`, for which the inhibition is 12.8% (inactive).
Take `CCS(=O)(=O)N1CCCC(C(=O)NCc2ccc(C)cc2)C1` (stereo unspecified): the inhibition was 6.9% (inactive).
Regarding `O=C(CCl)NNc1cccc(Cl)n1`, the inhibition is 10.1% (inactive).
Consider `Cn1ncc2c(Nc3cccc4ccccc34)ncnc21`, for which the inhibition is -1.5% (inactive).
In the case of `COC(=O)c1c(NC(=O)CSc2nncs2)sc2c1CCCCC2`, the inhibition was 91.9% (active).
Then `Cc1cccc(N2CCN(C(c3ccccc3)c3nnnn3CC3CCCO3)CC2)c1C` (stereo unspecified), with 37.3% (inactive); and `COc1ccc(CCNC(=O)c2ccco2)cc1`, with 8.8% (inactive); and `CC1(C)CC(=O)C2=C(C1)NCN(CCCN1CCOCC1)C2`, with 3.8% (inactive).
On to `O=S(=O)(c1cccc(S(=O)(=O)N2CCC(n3nnc4ccccc43)CC2)c1)N1CCCCC1`, for which the inhibition was 88.3% (active).
As to `COc1ccc2ccccc2c1CNCc1ccccn1`, the inhibition is -4.5% (inactive).
For `CC(C)(O)C(=O)NN(C(=O)c1ccccc1)c1cccc(Br)c1`, the inhibition is -6.8% (inactive).
Consider `CC(C)(C)n1nc2c(c1NC(=O)c1ccc(S(=O)(=O)N3CCCC3)cc1)CS(=O)C2` (stereo unspecified), for which the inhibition is 4.2% (inactive).
